Measurements reported in PubChem BioAssay (NCATS).
Values joined by “and” are separate entries in the source; they are usually repeats but may differ in a detail not shown here. Identical values can stand only once. Inconclusive results are not listed. Active and inactive are the calls of the source. Calls come from the whole dose curve; as a rule, active = well fitted curve in the direction sought with a large enough effect; inconclusive = small, poorly fitted or top-dose-only effect, or another doubt; inactive = no such curve, though single readings can be large; an effect the other way counts as inactive or inconclusive.

Key:
[1] = molecular target: Cellular tumor antigen p53 (Homo sapiens) (UniProt P04637); assay: Primary qHTS for small molecule compounds that upregulate eGFP-tagged delta133p53alpha (in N-terminal) cells. (AID 2060322); conditions: NCI-H358 eGFP-delta133p53alpha fluorescence, 24 h; activation: active compounds read high;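 note: cells pre-induced with doxycycline then dosed without doxycycline; 0% = DMSO vehicle and 100% = reference activator; nearly all actives have a fitted effect of over 75% in size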
Sequence of Cellular tumor antigen p53 (Homo sapiens) (P04637 whole entry, looked up): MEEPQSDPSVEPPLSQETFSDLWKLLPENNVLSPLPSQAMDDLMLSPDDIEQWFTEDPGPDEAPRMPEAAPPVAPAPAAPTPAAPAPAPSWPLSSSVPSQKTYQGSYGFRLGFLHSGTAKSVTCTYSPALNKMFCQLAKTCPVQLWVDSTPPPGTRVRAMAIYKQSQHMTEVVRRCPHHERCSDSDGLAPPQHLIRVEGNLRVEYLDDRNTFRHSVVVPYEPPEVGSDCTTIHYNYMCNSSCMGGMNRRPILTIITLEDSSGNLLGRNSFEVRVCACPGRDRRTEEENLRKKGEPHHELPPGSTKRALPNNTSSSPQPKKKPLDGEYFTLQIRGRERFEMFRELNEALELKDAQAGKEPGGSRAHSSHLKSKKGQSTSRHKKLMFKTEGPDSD
Method in brief: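 NCI-H358 cells pre-induced 24 h with 10 ng/ml doxycycline for eGFP-delta133p53alpha, plated dox-free and exposed 24 h at 37C to titrated compounds. Fixed, Hoechst-stained; gated GFP peak intensity by laser scanning cytometry, normalized to DMSO (0%) and 57.5 uM 5-azacytidine (100%).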

[2] = molecular target: Aldehyde dehydrogenase, mitochondrial (Homo sapiens) (UniProt P05091); assay: qHTS for Inhibitors of the Aldehyde Dehydrogenase Family (ALDH2) Primary screen (AID 2061308); conditions: ALDH2 enzyme inhibition qHTS, 1536-well; series mostly up to 56 µM;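 note: plate controls were vehicle for no effect and reference inhibitor for full effect; nearly all actives have a fitted effect of over 55% in size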
[3] = molecular target: Retinaldehyde dehydrogenase 3 (Homo sapiens) (UniProt P47895); assay: qHTS for Inhibitors of the Aldehyde Dehydrogenase Family (ALDH1A3) Validation screen (AID 2061312); conditions: ALDH1A3 enzyme inhibition qHTS validation, fluorescence; series mostly up to 84.7 µM; note: % is set by controls: 0 for no effect and ±100 for the full control effect; nearly all actives have a fitted effect of over 45% in size
[4] = molecular target: Retinaldehyde dehydrogenase 3 (Homo sapiens) (UniProt P47895); assay: qHTS for Inhibitors of the Aldehyde Dehydrogenase Family (ALDH1A3) Primary screen (AID 2061315); conditions: ALDH inhibition qHTS; series mostly up to 56 µM;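 note: plate controls were DMSO vehicle for no effect and reference inhibitor for full effect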
[5] = BET inhibitor-based combinations targeting novel dependencies in MECOM-rearranged (r) AML: SET-2 cell line (AID 2202231); conditions: SET-2 AML cells viability, CellTiter-Glo luminescence, 48 h; viability: active compounds read low, concentration not given here; note: nearly all actives have a fitted effect of over 35% in size; note: potency is the fitted concentration of half-maximal effect;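 for viability: plate controls were DMSO treated cells for no effect and wells without cells for full effect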
Method in brief: (§1)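 Luminescent ATP readout (CellTiter-Glo) after 48 hr drug exposure gives viability. Curves span 11 concentrations and are normalized to DMSO and empty wells. Activity is reported as area under the curve and its Z-transform within each cell line.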

[6] = BET inhibitor-based combinations targeting novel dependencies in MECOM-rearranged (r) AML: AML-194 cell line (AID 2202237; note: nearly all actives have a fitted effect of over 40% in size; note: potency is the fitted concentration of half-maximal effect); conditions: AML-194 (MECOM-r AML) viability, CellTiter-Glo, 48 h; series mostly up to 46 µM
Method in brief: as §1

[7] = BET inhibitor-based combinations targeting novel dependencies in MECOM-rearranged (r) AML: MV-4-11 cell line (AID 2202233); conditions: MV-4-11 AML viability, CellTiter-Glo luminescence, 48 h; series mostly up to 46 µM; note: nearly all actives have a fitted effect of over 45% in size; note: potency is the fitted concentration of half-maximal effect
Method in brief: (§2)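 Luminescent ATP readout (CellTiter-Glo, 15 min at room temperature) after 48 hr drug exposure gave viability. Dose-response curves, normalized to DMSO and empty-well controls, were summarized as area under the curve and its mean-centred Z-score.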

[8] = BET inhibitor-based combinations targeting novel dependencies in MECOM-rearranged (r) AML: AML-191 cell line (AID 2202236; note: nearly all actives have a fitted effect of over 35% in size; note: potency is the fitted concentration of half-maximal effect); conditions: AML-191 viability, CellTiter-Glo luminescence, 48 h; series mostly up to 46 µM
Method in brief: as §1

[9] = BET inhibitor-based combinations targeting novel dependencies in MECOM-rearranged (r) AML: HNT-34 cell line (AID 2202234); conditions: HNT-34 AML viability, CellTiter-Glo luminescence, 48 h; series mostly up to 46 µM; note: nearly all actives have a fitted effect of over 35% in size; note: potency is the fitted concentration of half-maximal effect
Method in brief: as §2

[10] = BET inhibitor-based combinations targeting novel dependencies in MECOM-rearranged (r) AML: UCSD-AML1 cell line (AID 2202235); conditions: UCSD-AML1 AML cells viability, CellTiter-Glo, 48 h; series mostly up to 46 µM; note: nearly all actives have a fitted effect of over 40% in size; note: potency is the fitted concentration of half-maximal effect
Method in brief: as §2

[11] = BET inhibitor-based combinations targeting novel dependencies in MECOM-rearranged (r) AML: OCI-AML3 cell line (AID 2202232); conditions: CellTiter-Glo luminescence, 48 h; Potency: OCI-AML3 viability; series mostly up to 46 µM; note: nearly all actives have a fitted effect of over 35% in size; note: potency is the fitted concentration of half-maximal effect
Method in brief: as §1

OCCn1cc(-c2cnc3nnn(Cc4ccc5ncccc5c4)c3n2)cn1
inactive: activation [1] -13.3% and 3.34% | Potency [2] | Potency [3] | Potency [4] | viability [5] 101% | Potency [6]

O=C(O)Cn1nnc(-c2cc(N3CCC(Oc4cc(F)ccc4Br)CC3)no2)n1
inactive: activation [1] 22.3% and 6.21% | Potency [2] | Potency [3] | Potency [4] | viability [5] 127% | Potency [7] | Potency [8] | Potency [6]

C[C@H](NC(=O)Cc1cc(F)cc(F)c1)C(=O)N[C@@H]1C(=O)N(C)c2ccccc2-c2ccccc21
inactive: activation [1] 27.1% and -2.39% | Potency [2] | Potency [3] | Potency [4] | viability [5] 121% | Potency [9] | Potency [10] | Potency [8] | Potency [6]

O=C(O)C[C@H](O)C[C@H](O)/C=C/c1c(C2CC2)nc2ccccc2c1-c1ccc(F)cc1
active: Potency [11] 1.05 µM | Potency [7] 2.09 µM | Potency [9] 2.95 µM | Potency [10] 2.63 µM | Potency [8] 10.5 µM | Potency [6] 13.2 µM
inactive: activation [1] 15.3% | Potency [2] | Potency [3] | Potency [4]

NS(=O)(=O)OC[C@@H]1C[C@@H](n2ccc3c(N[C@H]4CCc5ccccc54)ncnc32)C[C@@H]1O
inactive: activation [1] -7.64% and -2.39% | Potency [2] | Potency [3] | Potency [4]
active: Potency [5] 0.525 µM | Potency [9] 0.372 µM | Potency [10] 0.59 µM | Potency [8] 0.934 µM | Potency [6] 0.934 µM

Cc1nn(C)c(COc2ccc(N3CCN(S(=O)(=O)N(C)C)CC3)cc2)c1-c1cccc2c(CCCOc3cccc4ccccc34)c(C(=O)O)n(CCN3CCOCC3)c12
inactive: activation [1] -22.8% | Potency [2] | Potency [3] | Potency [4] | viability [5] 112% | Potency [10] | Potency [6]
active: Potency [7] 6.61 µM

CC1(C)Cc2c(-c3ccccc3)c(-c3ccc(Cl)cc3)c(CC(=O)O)n2C1
active: Potency [7] 23.5 µM
inactive: activation [1] -18.1% and -12.4% | Potency [2] | Potency [3] | Potency [4] | viability [5] 104% | Potency [10] | Potency [8] | Potency [6]

Cc1cc(Nc2ncnc3ccc(-c4ccc(CNCCS(C)(=O)=O)o4)cc23)ccc1Oc1ccn2ncnc2c1
inactive: activation [1] 23.7% and 4.3% | Potency [2] | Potency [3] | Potency [4] | viability [5] 75.4% | Potency [8] | Potency [6]

CC(C)N(CCCNC(=O)Nc1ccc(C(C)(C)C)cc1)C[C@H]1O[C@@H](n2ccc3c(N)ncnc32)[C@H](O)[C@@H]1O
inactive: activation [1] -20% and -29.1% | Potency [2] | Potency [3] | Potency [4] | viability [5] 93.2% | Potency [10] | Potency [8] | Potency [6]

CC(C)N(CCCNC(=O)Nc1ccc(C(C)(C)C)cc1)C[C@H]1O[C@@H](n2cc(Br)c3c(N)ncnc32)[C@H](O)[C@@H]1O
inactive: activation [1] -6.7% | Potency [2] | Potency [3] | Potency [4] | Potency [10]
active: Potency [11] 23.5 µM | Potency [7] 20.9 µM | Potency [9] 26.3 µM | Potency [6] 23.5 µM

CC(C)(C)c1cc(C(=O)O)c(NC(=O)Nc2ccc3[nH]ncc3c2)s1
active: Potency [7] 18.6 µM
inactive: activation [1] 7.87% and -13.8% | Potency [2] | Potency [3] | Potency [4] | Potency [11] | Potency [9] | Potency [10] | Potency [8]

CC(C)(C)OC(=O)N[C@H]1CCCCCC=C[C@@H]2C[C@@]2(C(=O)NS(=O)(=O)C2CC2)NC(=O)[C@@H]2C[C@@H](OC(=O)N3Cc4cccc(F)c4C3)CN2C1=O
inactive: activation [1] 5.4% | Potency [2] | Potency [3] | Potency [4] | viability [5] 102% | Potency [9] | Potency [10] | Potency [8] | Potency [6]

O=C(c1ccc(NS(=O)(=O)c2cccc3cccnc23)cc1)N1CCN(CC2CC2)CC1
inactive: activation [1] -3.34% | Potency [2] | Potency [3] | Potency [4] | Potency [11] | Potency [7] | Potency [9] | Potency [10] | Potency [8] | Potency [6]

CCc1nc(-c2cccc(C)c2)c(-c2ccnc(NC(=O)c3ccccc3)c2)s1
active: Potency [11] 0.0093 µM | Potency [7] 10.5 µM
inactive: activation [1] 17.2% | Potency [2] | Potency [3] | Potency [4]

Cc1nc(C(=O)NCC(=O)O)c(O)c2ccc(Oc3ccccc3)cc12
inactive: activation [1] 24.6% and -12.3% | Potency [2] | Potency [3] | Potency [4] | viability [5] 96.3% | Potency [10] | Potency [6]
